This is part of a sample that, as a whole, favours compounds with a hit. Of some 83,000 tested, about 20% had one in any assay.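 Assay: single dose, 48 h. Readout: percent growth (0 = no net growth; negative = cell death). Active: <10.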 Values without a mark were called inactive. The source made the active and inactive calls.

Test systems include SR leukemia; RPMI-8226 leukemia; OVCAR-8 ovarian; OVCAR-5 ovarian; OVCAR-4 ovarian; SK-OV-3 ovarian; IGROV1 ovarian; HS 578T breast; NCI/ADR-RES ovarian; T-47D breast; BT-549 breast; MDA-MB-435 melanoma; SW-620 colon; MCF7 breast; HCT-116 colon; HCC-2998 colon; KM12 colon.
Holding throughout (test): NCI-60 one-dose screen, 48 h (100 = growth as untreated, 0 = no growth, -100 = all killed)
Holding throughout (details): 10 µM unless noted

`O=C(CSc1nnc(-c2ccc3nc(-c4ccccc4)[nH]c3c2)o1)Nc1ccc(C(=O)/C=C/c2ccccc2)cc1`: the growth in the assay on SR leukemia was 111%; in the assay on RPMI-8226 leukemia it was 94.3%; in the assay on OVCAR-8 ovarian, 100%; in the assay on OVCAR-5 ovarian, 118%; in the assay with OVCAR-4 ovarian it was 100%; with SK-OV-3 ovarian it was 109%. Also, the growth in the assay with IGROV1 ovarian is 95.8%; in the assay with HS 578T breast, 103%; with NCI/ADR-RES ovarian, 105%; in the assay on T-47D breast it was 98.6%; in the assay with BT-549 breast, 96.8%; in the assay on MDA-MB-435 melanoma it was 101%. Further, the growth was 116% in the assay on SW-620 colon; 87.6% in the assay with MCF7 breast; 97% in the assay with HCT-116 colon; 106% in the assay on HCC-2998 colon; 110% in the assay on KM12 colon.
Turning to `Cc1ccc2c(c1)C(=O)/C(=C/c1cccc(F)c1)S2`, the growth with SR leukemia was 101%; with RPMI-8226 leukemia, 84.6%; in the assay with OVCAR-8 ovarian it was 103%; in the assay with OVCAR-5 ovarian, 105%; with OVCAR-4 ovarian, 99.7%; in the assay on SK-OV-3 ovarian, 99%. The growth with IGROV1 ovarian was 97.7%; with HS 578T breast it was 104%; with NCI/ADR-RES ovarian, 109%; in the assay with T-47D breast, 101%; in the assay on BT-549 breast, 134%; in the assay with MDA-MB-435 melanoma, 98.1%. The growth in the assay with SW-620 colon was 105%; in the assay with MCF7 breast, 73.7%; in the assay with HCT-116 colon, 105%; in the assay on KM12 colon, 101%.
For the compound `COc1cc(-c2nc3sccn3c2-c2ccnc(S(C)(=O)=O)n2)ccc1F`, the growth is 86.3% with SR leukemia; 91.9% with RPMI-8226 leukemia; 98.3% in the assay with OVCAR-8 ovarian; 98.3% in the assay on OVCAR-5 ovarian; 98.2% with OVCAR-4 ovarian; 113% in the assay with SK-OV-3 ovarian. Also, the growth is 98.1% with IGROV1 ovarian; 101% in the assay with HS 578T breast; 95.7% in the assay on NCI/ADR-RES ovarian; 97.9% in the assay with T-47D breast; 92.2% with BT-549 breast; 91.5% in the assay with MDA-MB-435 melanoma. For the same compound, the growth in the assay on SW-620 colon is 99%; with MCF7 breast, 84.1%; in the assay with HCT-116 colon it was 103%; in the assay with KM12 colon, 102%.
Take `CCOC(=O)c1c(Nc2ccccc2)nn2c(-c3cccs3)ccnc12`: the growth in the assay on SR leukemia is 63.5%; in the assay with RPMI-8226 leukemia it was 66.2%; in the assay with OVCAR-8 ovarian it was 92.2%; with OVCAR-5 ovarian it was 90.3%; in the assay with OVCAR-4 ovarian, 91.7%; in the assay on SK-OV-3 ovarian it was 83.2%. In addition, the growth with IGROV1 ovarian was 91.3%; in the assay on HS 578T breast, 90.2%; with NCI/ADR-RES ovarian it was 87.4%; in the assay on T-47D breast it was 79.2%; with MDA-MB-435 melanoma, 87.5%; with SW-620 colon, 88.7%. Besides, the growth is 90.5% in the assay on MCF7 breast, 78% with HCT-116 colon, 100% with HCC-2998 colon and 82.1% with KM12 colon.
Turning to `O=C(O)c1cn(C2CC2)c2cc(N3CCN(C(=O)CN4C(=O)CSC4=O)CC3)c(F)cc2c1=O`, the growth with SR leukemia is 99.3%; in the assay with RPMI-8226 leukemia, 126%; in the assay on OVCAR-8 ovarian, 105%; in the assay on OVCAR-5 ovarian, 99%; with OVCAR-4 ovarian, 86.4%; with SK-OV-3 ovarian, 113%. Besides, the growth in the assay on IGROV1 ovarian was 82.6%; with HS 578T breast it was 97.7%; in the assay with NCI/ADR-RES ovarian, 108%; with T-47D breast it was 106%; in the assay on MDA-MB-435 melanoma, 98.6%; in the assay with SW-620 colon it was 100%. For the same compound, the growth in the assay on MCF7 breast is 98.8%; in the assay on HCT-116 colon it was 98.8%; in the assay with HCC-2998 colon, 115%; with KM12 colon it was 101%.
For `Cc1cccc(/C=C/C(=O)Nc2ncc(Cc3cccc(C)c3)s2)c1`, the growth was 6.46% (active) in the assay on SR leukemia; 19.1% in the assay on RPMI-8226 leukemia; 24.3% in the assay with OVCAR-8 ovarian; 40.6% with OVCAR-5 ovarian; 45.6% in the assay with OVCAR-4 ovarian; 30% in the assay with SK-OV-3 ovarian. The growth in the assay on IGROV1 ovarian was 32.5%; in the assay with HS 578T breast, 14.2%; with NCI/ADR-RES ovarian, 18.3%; in the assay with T-47D breast, 32.7%; in the assay on BT-549 breast it was 66.6%; in the assay with MDA-MB-435 melanoma it was -70.2% (active). For the same compound, the growth in the assay with SW-620 colon is 16.8%; in the assay on MCF7 breast it was 15.1%; with HCT-116 colon, 23.1%; in the assay on KM12 colon it was 6.43% (active).
As to `COc1cc2oc(-c3cccc(C(=O)N[C@@H](CC(C)C)C(=O)OC(C)(C)C)c3)cc(=O)c2c(OC)c1OC`, the growth with SR leukemia is 42.1%; in the assay with RPMI-8226 leukemia, 37.4%; in the assay with OVCAR-8 ovarian, 49.3%; in the assay on OVCAR-5 ovarian, 93%; in the assay on OVCAR-4 ovarian it was 69.6%; in the assay with SK-OV-3 ovarian it was 111%. Besides, the growth in the assay with IGROV1 ovarian was 71.5%; with HS 578T breast, 56.9%; in the assay on NCI/ADR-RES ovarian, 49%; in the assay with T-47D breast, 52.7%; in the assay on BT-549 breast it was 67.5%; in the assay on MDA-MB-435 melanoma, 90%. Also, the growth is 83.4% in the assay on SW-620 colon; 69.9% in the assay on MCF7 breast; 62.5% in the assay on HCT-116 colon; 84% in the assay on HCC-2998 colon; 59.8% with KM12 colon.
On to `C[C@@H]1C[C@H]2C(=O)O[C@@H](C)C(NC(=O)[C@H](Cc3cc(F)cc(F)c3)NC(=O)Nc3ccc(C4CC4)cc3F)C(=O)N3CCC[C@H]3C(=O)N3CCCC[C@H]3C(=O)N[C@@H](CO)C(=O)N2C1` (stereo not given in full), for which the growth in the assay on SR leukemia is 28.1%; in the assay with RPMI-8226 leukemia it was 14.9%; with OVCAR-8 ovarian, 20.9%; in the assay with OVCAR-5 ovarian, 29.9%; with OVCAR-4 ovarian it was 21.3%; in the assay with SK-OV-3 ovarian it was 21%. The growth with IGROV1 ovarian is 42.2%; in the assay on HS 578T breast it was 32.7%; with NCI/ADR-RES ovarian it was 36.1%; in the assay with T-47D breast it was 21.7%; in the assay on BT-549 breast, 27.6%; with MDA-MB-435 melanoma, 17.9%. Besides, the growth in the assay on SW-620 colon is 35.8%; in the assay with MCF7 breast it was 16.1%; in the assay with HCT-116 colon it was 10.6%; in the assay with KM12 colon, 38%.

Source of the values: PubChem BioAssay (NCI).
